# Calls of active or inactive are those of the source. The calls were made as follows: active = hit-call score of the fitted dose curve at least 0.9, where 1 is the maximum; inactive = score below 0.9.
# How the values were obtained:
# [1] = read-out: E-selectin (Homo sapiens) (UniProt P16581); assay: BSK_SAg_Eselectin: BioMAP Diversity Plus: SAg Assay for Eselectin Biomarker Activity (AID 2283091); conditions: primary human HUVEC with PBMC; actives raise or lower the signal
# Method in brief: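 Primary human endothelial cells and peripheral blood mononuclear cells were co-cultured and exposed to chemical for 24 hours. E-selectin levels were then quantified by ELISA, with bidirectional curve fitting normalised to DMSO controls.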
# [2] = read-out: Monokine induced gamma interferon (MIG), CXCL9 (gene 4283); assay: BSK_SAg_MIG: BioMAP Diversity Plus: SAg Assay for Monokine induced gamma interferon (MIG) Biomarker Activity (AID 2283092); conditions: primary human HUVEC with PBMC; actives raise or lower the signal
# Method in brief: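 Endothelial cells and PBMC were co-cultured, exposed to test chemicals, and sampled 24 h later. MIG was measured by ELISA, and responses were fitted in both directions relative to DMSO.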
# [3] = BSK_SAg_PBMCCytotoxicity: PBMC Cytotoxicity Assessment in the BioMAP Diversity Plus: SAg Assay (AID 2283093); conditions: primary human HUVEC with PBMC;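 also: PBMC viability measured as Alamar Blue reduction fluorescence at 546/580 nm; fitted both ways against DMSO so a hit may be loss or gain of signal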;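 as to AC50: PBMC superantigen activated with SEB plus TSST-1 one hour after compound addition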
# Method in brief: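 Human umbilical vein endothelial cells co-cultured with PBMC; PBMC (75,000/well) pre-treated with compound 1 h, then activated with SEB and TSST-1 (20 ng/mL final each) for 90 h. Alamar Blue added 6 h, fluorescence 546/580 nm; bidirectional fit versus DMSO.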
# [4] = read-out: Interleukin-8 (IL8), CXCL8 (gene 3576); assay: BSK_SAg_IL8: BioMAP Diversity Plus: SAg Assay for Interleukin-8 (IL8) Biomarker Activity (AID 2283094); conditions: primary human HUVEC with PBMC; actives raise or lower the signal
# Method in brief: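 Human umbilical vein endothelial cells co-cultured with PBMC, stimulated with superantigen; IL-8 measured by ELISA 24 h after chemical dosing. Bidirectional fitting versus DMSO; SRB staining in parallel cultures tracks cytotoxicity.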
# [5] = BSK_SAg_Proliferation: Cell Proliferation Assessment in the BioMAP Diversity Plus: SAg Assay (AID 2283095); conditions: primary human HUVEC with PBMC
# Method in brief: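 Human umbilical vein endothelial cells co-cultured with PBMC; sulforhodamine B total-protein staining (0.1% SRB after 10% TCA fixation, absorbance 560 nm) at 96 h in sub-confluent culture. Fitted bidirectionally against DMSO.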
# [6] = BSK_SAg_SRB: Viability Assessment in the BioMAP Diversity Plus: SAg Assay (AID 2283096); conditions: primary human HUVEC with PBMC;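 also: cells read one day after compound addition; hits may be either gain or loss of signal compared with DMSO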
# Method in brief: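 Endothelial/PBMC primary human co-culture; compound 24 h; fix 10% TCA, stain 0.1% SRB, A560; protein content as cytotoxicity proxy; bidirectional curve fit, DMSO = baseline.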
# Chain of E-selectin (Homo sapiens) (P16581 whole entry, looked up): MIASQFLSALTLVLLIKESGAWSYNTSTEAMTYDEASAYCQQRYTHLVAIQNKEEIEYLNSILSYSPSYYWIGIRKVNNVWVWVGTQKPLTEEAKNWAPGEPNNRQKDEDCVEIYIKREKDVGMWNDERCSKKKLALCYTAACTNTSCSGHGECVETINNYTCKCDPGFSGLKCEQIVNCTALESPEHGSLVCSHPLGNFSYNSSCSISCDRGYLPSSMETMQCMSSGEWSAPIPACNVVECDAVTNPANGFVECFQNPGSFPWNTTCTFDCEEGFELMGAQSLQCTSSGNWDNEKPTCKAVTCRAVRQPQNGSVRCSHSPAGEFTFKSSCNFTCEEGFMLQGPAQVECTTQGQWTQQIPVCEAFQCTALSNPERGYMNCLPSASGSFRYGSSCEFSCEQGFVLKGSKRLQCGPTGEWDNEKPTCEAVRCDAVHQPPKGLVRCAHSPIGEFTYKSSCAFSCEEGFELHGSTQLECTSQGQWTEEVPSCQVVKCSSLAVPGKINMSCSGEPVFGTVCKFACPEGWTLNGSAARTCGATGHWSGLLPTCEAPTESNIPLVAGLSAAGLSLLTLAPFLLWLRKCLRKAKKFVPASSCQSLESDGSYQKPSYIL
SMILES,AC50 [1],outcome [2],AC50 [3],AC50 [4],AC50 [5],AC50 [6],outcome [1],outcome [3],outcome [4],outcome [5],outcome [6],AC50 [2]
C=C1CC/C=C(\C)CC[C@@H]2[C@@H]1CC2(C)C,20 µM (active),inactive,20 µM (active),32.3 µM (active),22.8 µM (active),33.1 µM (active),–,–,–,–,–,–
CCCO[Si](OCCC)(OCCC)OCCC,–,inactive,–,–,–,–,inactive,inactive,inactive,inactive,inactive,–
OCCN1CCOCC1,–,inactive,–,–,–,–,inactive,inactive,inactive,inactive,inactive,–
CC(C)CCCC(C)(C)O,–,inactive,–,–,–,–,inactive,inactive,inactive,inactive,inactive,–
CC1(C)[C@H](C=C(Cl)Cl)[C@H]1C(=O)OCc1cccc(Oc2ccccc2)c1,–,inactive,–,–,–,–,inactive,inactive,inactive,inactive,inactive,–
C=C(F)C(=O)OC(C(F)(F)F)C(F)(F)F,–,inactive,–,–,–,–,inactive,inactive,inactive,inactive,inactive,–
NC(=O)c1c(Cl)cccc1Cl,–,inactive,–,–,–,–,inactive,inactive,inactive,inactive,inactive,–
CCCCCCCCCCCCS,–,inactive,–,–,20 µM (active),36.1 µM (active),inactive,inactive,inactive,–,–,–
COc1ccccc1NC(=O)CC(C)=O,–,inactive,–,–,–,–,inactive,inactive,inactive,inactive,inactive,–
O=S1(=O)CC(Cl)(Cl)C(Cl)(Cl)C1,0.224 µM (active),–,0.515 µM (active),0.337 µM (active),0.0797 µM (active),0.655 µM (active),–,–,–,–,–,2.75 µM (active)
O=C1OC2(c3ccc(O)cc3Oc3cc(O)ccc32)c2ccccc21,–,inactive,–,–,1.02 µM (active),–,inactive,inactive,inactive,–,inactive,–
O=S(=O)(O)C(F)(F)C(F)(F)OC(F)(F)C(F)(F)F,–,inactive,–,–,–,–,inactive,inactive,inactive,inactive,inactive,–
c1ccc(Sc2ccccc2)cc1,30.2 µM (active),–,33.9 µM (active),20 µM (active),34 µM (active),31.7 µM (active),–,–,–,–,–,34.5 µM (active)
CC(C)(CO)CO,–,inactive,–,–,–,–,inactive,inactive,inactive,inactive,inactive,–
CCn1cc(C(=O)O)c(=O)c2ccc(C)nc21,–,inactive,–,–,–,–,inactive,inactive,inactive,inactive,inactive,–
CC(=O)CCC=C(C)CCC=C(C)C,–,inactive,–,–,20 µM (active),–,inactive,inactive,inactive,–,inactive,–
CCCCCCCC1CCCC1=O (stereo not drawn),–,inactive,–,–,–,–,inactive,inactive,inactive,inactive,inactive,–
CCCCN(CCO)CCO,–,inactive,–,–,–,–,inactive,inactive,inactive,inactive,inactive,–
CC(=O)c1ccc(C)cc1,–,inactive,–,–,–,–,inactive,inactive,inactive,inactive,inactive,–
CC(=O)OCC=C(C)CCC=C(C)CCC=C(C)C,–,inactive,–,–,–,–,inactive,inactive,inactive,inactive,inactive,–
CC(=O)OC(C)(C)C1CC=C(C)CC1 (stereo not drawn),–,inactive,–,–,–,–,inactive,inactive,inactive,inactive,inactive,–
CCC(=O)OCC=Cc1ccccc1,–,inactive,–,–,–,–,inactive,inactive,inactive,inactive,inactive,–
c1ccc2c(c1)-c1ccc3ccc4cccc5cc-2c1c3c45,–,inactive,–,–,–,–,inactive,inactive,inactive,inactive,inactive,–

# Source: PubChem BioAssay (EPA / NIEHS)
